Results on 18 compounds are retold here after PubChem BioAssay.

Molecules are shown by their SMILES.

The test system of test [1] is Human papillomavirus type 1a protein E7 (residues 44-93). Put plainly: small molecules binding HPV E7 44-93 – biochemical, small-molecule microarray, residues 44-93, 635 nm fluorescence, primary screen (AID 1108).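 Further: E7 fragment applied at 1 µg/mL in TBST for 1 h at 4 C; score combines spot fluorescence with its signal to noise ratio.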 Particulars: fluorescence 635 nm, higher = more signal.
A short description of test [2]: hepatitis C replication reporter changes, two-sided – Huh7 cells, luciferase reporter, HCV replication inhibitor project, primary screen (AID 1109).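 Further: huh7 hepatoma cells harbouring a luciferase neomycin HCV replicon reporter; luciferase luminescence as measure of HCV replicon replication; test concentration not given here.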 Particulars: Huh7 HCV replicon luciferase reporter, 48 h; higher = more signal. In general terms: In a reporter assay the amount or activity of a reporter protein is the signal.
The target in test [3] is Left-right determination factor 2 (Homo sapiens) (UniProt O00292). The experiment in a line: small molecules binding LEFTY2 protein – biochemical, small-molecule microarray, 635 nm fluorescence scan, primary screen (AID 1110). The settings on record: higher = more signal.
Sequence of Left-right determination factor 2 (Homo sapiens) (O00292 whole entry, looked up): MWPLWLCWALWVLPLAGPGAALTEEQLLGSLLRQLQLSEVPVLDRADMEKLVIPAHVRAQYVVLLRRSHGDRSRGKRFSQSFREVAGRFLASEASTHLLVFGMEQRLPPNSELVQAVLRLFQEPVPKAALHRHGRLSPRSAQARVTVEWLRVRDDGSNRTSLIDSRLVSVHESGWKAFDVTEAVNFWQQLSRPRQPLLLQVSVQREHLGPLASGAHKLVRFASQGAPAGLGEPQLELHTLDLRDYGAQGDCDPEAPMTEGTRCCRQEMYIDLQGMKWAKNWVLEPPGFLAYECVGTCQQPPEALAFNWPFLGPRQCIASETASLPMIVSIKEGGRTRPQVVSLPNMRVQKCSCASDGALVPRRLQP
Test [4] deals with Calmodulin-1 (Homo sapiens) (UniProt P0DP23). Put plainly: small molecules binding calmodulin-1 with EGTA – biochemical, small-molecule microarray, Cy5-labelled CALM1, profiling panel (AID 1111).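 Further: labelled calmodulin applied in Tris saline Tween buffer holding calcium plus EGTA and DTT.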 The settings on record: Cy5-CALM1 binding fluorescence, higher = more signal.
The target is the same in test [5]. The experiment in a line: small molecules binding Ca-loaded calmodulin-1 – biochemical, small-molecule microarray, Cy5-labelled CALM1, plus calcium, artefact control for SMM control-protein annotation, profiling panel (AID 1112).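 Further: score merges spot fluorescence with signal to noise from triplicate slides.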 The settings on record: Cy5-CALM1 binding fluorescence, higher = more signal.
Test [6] is described as follows: probe aWnt5a binding to arrayed compounds – biochemical, biotinylated probe, 635/667 nm fluorescence, primary screen (AID 1113).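 Further: score merges 667 nm fluorescence intensity with signal-to-noise per printed feature.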 The settings on record: small-molecule microarray, higher = more signal.
Test [7] can be described thus: probe aShh binding to arrayed compounds – biochemical, biotinylated probe, 635/667 nm fluorescence, primary screen (AID 1114).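 Further: probe is biotin-labelled aShh protein from a stem cell growth factor screen; measures binding of labelled protein to compounds printed on the slide; score merges feature fluorescence at 667 nm with signal-to-noise.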 Particulars: small-molecule microarray, higher = more signal.
Test [8] can be described thus: probe aNog binding to arrayed compounds – biochemical, biotinylated probe, 635/667 nm fluorescence, primary screen (AID 1115).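 Further: probe is biotinylated aNog protein used at 0.15 µg/mL for 1 h at 4 C; z-score combines 667 nm fluorescence of each spot with its signal to noise.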 The settings on record: small-molecule microarray, higher = more signal.
The target in test [9] is Torsin-1A-interacting protein 1 (Homo sapiens) (UniProt Q5JTV8). Put plainly: compound microarray binding of lysate hLAP1 – cell lysate, small-molecule microarray, COS7 lysate, 635/667 nm fluorescence, primary screen (AID 1116). Particulars: 635 nm fluorescence, higher = more signal.
Sequence of Torsin-1A-interacting protein 1 (Homo sapiens) (Q5JTV8 whole entry, looked up): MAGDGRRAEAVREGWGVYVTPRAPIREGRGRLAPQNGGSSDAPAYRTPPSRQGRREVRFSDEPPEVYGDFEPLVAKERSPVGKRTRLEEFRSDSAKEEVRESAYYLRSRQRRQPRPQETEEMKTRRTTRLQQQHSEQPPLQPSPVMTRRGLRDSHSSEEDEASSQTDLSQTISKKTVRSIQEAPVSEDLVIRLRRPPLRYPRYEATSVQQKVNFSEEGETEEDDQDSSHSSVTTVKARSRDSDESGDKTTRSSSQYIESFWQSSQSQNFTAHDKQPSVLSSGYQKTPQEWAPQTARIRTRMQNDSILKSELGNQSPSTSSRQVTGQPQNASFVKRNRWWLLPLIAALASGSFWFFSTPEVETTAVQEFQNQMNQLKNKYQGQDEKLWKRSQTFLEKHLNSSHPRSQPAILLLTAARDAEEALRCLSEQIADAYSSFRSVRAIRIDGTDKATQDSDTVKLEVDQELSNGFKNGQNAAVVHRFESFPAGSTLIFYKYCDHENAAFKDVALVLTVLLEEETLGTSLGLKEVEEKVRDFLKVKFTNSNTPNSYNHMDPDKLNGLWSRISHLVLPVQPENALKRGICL
The target of test [10] is Alpha-bungarotoxin (Bungarus multicinctus) (UniProt P60615). The experiment in a line: compounds binding labelled alpha-BTX control protein – biochemical, small-molecule microarray, Alexa647 label, 635/667 nm fluorescence, artefact control for SMM control protein annotation, profiling panel (AID 1117). Particulars: alpha-BTX-A647 binding fluorescence, higher = more signal.
Sequence of Alpha-bungarotoxin (Bungarus multicinctus) (P60615 whole entry, looked up): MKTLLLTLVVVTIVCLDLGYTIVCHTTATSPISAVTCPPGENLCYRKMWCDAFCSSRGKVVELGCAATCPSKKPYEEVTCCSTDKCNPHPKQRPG

On to `C=CCC(OC(C)=O)[C@@H]1[C@@H](N(Cc2cc3ccccc3o2)C(=O)Cc2ccc(F)cc2)c2cc(OCCCO)ccc2N1C(=O)Cc1ccc2ccccc2c1` (stereo not given in full), for which the composite z-score in test [1] is -0.266; in test [3] it was -0.537; in test [4], 0.0637; in [5] it was 0.34; in test [6] it was -0.147; in test [7] it was 0.0639. The composite z-score in test [8] is -0.136; in [9], 0.0568; in test [10] it was 0.317. This compound showed a z-score in test [2] of 0.185.
Turning to `COC(=O)c1c(CC[C@@H](CO)NC(=O)N[C@@H](C)Cn2cc(-c3ccccn3)nn2)oc(C(C)=O)c1C(=O)OC`, the composite z-score in test [1] is 0.683; in test [3], 0.328; in test [4], -0.063; in test [5], -1.06; in test [6] it was -0.0981; in test [7], 0.123. Besides, the composite z-score was -0.0926 in test [8], 0.237 in test [9] and -0.715 in [10]. In test [2], this compound returned a z-score of 0.51.
Consider `CN(C)c1ccc(C(O)C2C=CC3C(=O)NC(=O)C3N2Nc2ccccn2)cc1` (stereo not given), for which the composite z-score is 1.34 in [1]; 0.883 in test [3]; -0.365 in test [4]; -0.733 in test [5]; -0.13 in [6]; -0.154 in [7]. Besides, the composite z-score in test [8] is 0.213; in [9], -0.269; in test [10] it was 0.162. The compound further returned a z-score in test [2] of -0.125.
For the compound `Cn1cccc1C(O)C1C=CC2C(=O)N(c3ccccc3)C(=O)C2N1Nc1ccccc1` (stereo not given), the composite z-score in test [1] is 1.09; in test [3], 0.739; in test [4], 1.69; in test [5], 0.405; in test [6] it was 0.181; in test [7], -0.0578. The composite z-score in test [8] turned out to be 0.977; in [9], 1.31; in test [10], 1.68. The z-score in test [2] is -0.36.
`C=C(COC)C(=O)CC[C@@H](OC(C)=O)c1cccc(OCCO)c1`: the composite z-score in test [1] was -0.297; in test [3], -0.278; in [4] it was -0.582; in test [5], -0.909; in test [6] it was -0.0403; in [7], -0.214. Further, the values for the composite z-score in test [8], in [9] and in test [10] were -0.0827, 0.578 and -0.485, respectively. Moreover, the z-score in test [2] was -2.41.
`CC(C)N1C(=O)C[C@@](C(=O)O)(c2ccc([N+](=O)[O-])cc2)[C@H]1c1ccc(CO)cc1`: the composite z-score in test [1] is 0.48; in test [3], -1.14; in test [4], 0.233; in [5], 0.432; in test [6], -0.118; in test [7] it was -0.153. In addition, the composite z-score in [8] is -0.409; in [9], 0.335; in test [10] it was -0.315. The same compound registered a z-score in test [2] of 0.253.
On to `CCCNC(=O)[C@@]1(Sc2ccc(C)cc2)CC(=O)N(C2Cc3ccccc3C2)[C@@H]1c1ccc(CO)cc1I`, for which the composite z-score in test [1] is 1.08; in test [3] it was 0.698; in test [4], 0.183; in test [5] it was 0.497; in [6] it was 0.0932; in test [7], -0.221. Moreover, the composite z-score in test [8] stood at 1.17; in test [9], 0.604; in test [10], 0.161. This compound also showed a z-score in test [2] of -1.65.
As for `CCCCCC1=C2CNC(C)(C(=O)OC)C=C2C(C)C1=O` (stereo not given), the composite z-score in test [1] is -0.696; in [3], -0.37; in [4] it was 0.764; in [5], 0.897; in test [6], -0.0519; in [7] it was 0.265. The composite z-score in test [8] was 1.17; in test [9], 0.137; in test [10], -0.0075. In addition, the z-score in test [2] was -0.654.
Regarding `CCOC(=O)C[C@H]1[C@H](OC(=O)c2ccc(C(=O)c3ccccc3)cc2)[C@@H](NC(=O)c2ccc(-c3ccccc3)cc2)c2cc(OCCCO)ccc2N1C(=O)Cc1ccc(OC)cc1`, the composite z-score is 0.625 in test [1]; 0.176 in [3]; 0.439 in test [4]; -0.122 in test [5]; -0.0236 in test [6]; -0.214 in test [7]. The composite z-score in test [8] was -0.468; in test [9], 0.759; in [10], 0.355. Besides, in test [2], the z-score was -0.751.
Consider `CCCN1C(=O)[C@@]2(Cc3ccccc31)N=C(c1ccc(OCCCO)cc1)O[C@H]2c1ccccc1`, for which the composite z-score in test [1] was 1.41; in [3], -0.256; in [4], 0.354; in test [5] it was -0.29; in test [6] it was 0.0857; in test [7], 0.123. Further, the figures for the composite z-score in [8], in [9] and in [10] were 0.587, 1.28 and 1.17, respectively. Also, the z-score in [2] was -2.52.
On to `C=CCNC(=O)[C@@H]1[C@H]2C(=O)O[C@H](c3ccccc3)[C@H](c3ccccc3)N2[C@H](c2ccc(O)cc2)[C@@]12C(=O)N(C(=O)OCCOC)c1ccc(C#CC3=CCCCC3)cc12`, for which the composite z-score in [1] is 1.36; in test [3] it was 0.588; in test [4], 0.544; in test [5] it was -0.0251; in [6], -0.0685; in [7] it was -0.0769. The composite z-score in test [8] turned out to be 0.185; in test [9] it was 0.319; in test [10] it was 0.662. For the same compound, the z-score in [2] was -2.14.
Regarding `COC(=O)[C@@]1(Cc2ccc(F)cc2)[C@H]2c3cc(C(=O)N4CCCC4)n(Cc4ccc(C)c(F)c4F)c3C[C@H]2CN1C(=O)c1ccccc1`, the composite z-score in test [1] is -0.751; in test [3], -0.419; in [4], 0.344; in test [5], 0.612; in [6], -0.119; in [7], -0.0813. Also, the composite z-score in [8] was 0.935; in test [9] it was 0.65; in test [10] it was -0.106. The compound also had a z-score in test [2] of -0.914.
With `COc1ccccc1CN1C(=O)c2ccccc2[C@](Cc2ccccc2I)(C(=O)O)[C@@H]1c1ccc(CO)cc1`, the composite z-score was 1.42 in [1]; 0.717 in [3]; 1.36 in test [4]; 0.477 in [5]; -0.123 in test [6]; 0.336 in [7]. Also, the composite z-score in test [8] worked out at 0.182; in test [9], 0.152; in [10], 1.21. For the same compound, the z-score in test [2] was -0.127.
For `COc1ccc([C@H]2OC[C@@H]3C[C@H](Cc4ccccc4)C(=O)N32)cc1`, the composite z-score is 0.156 in test [1]; 0.367 in test [3]; 0.106 in test [4]; -0.668 in test [5]; 0.188 in [6]; 0.111 in test [7]. The composite z-score in test [8] was -0.113; in test [9], 0.373; in test [10], 1.59. The z-score in [2] is -2.66.
Take `NC(=O)NCC#Cc1ccc2c(c1)[C@]1(C(=O)N2)[C@H](C(=O)N2CCN(c3ncccn3)CC2)[C@H]2C(=O)O[C@H](c3ccccc3)[C@H](c3ccccc3)N2[C@@H]1c1ccc(O)cc1`: the composite z-score in test [1] was 1.23; in test [3], 0.728; in test [4] it was 0.313; in [5], -0.156; in test [6], 0.108; in test [7] it was 0.296. In addition, the composite z-score in [8] was -0.524; in test [9], 0.498; in test [10] it was 0.677. In [2], this compound returned a z-score of -0.437.
Turning to `CCOC(=O)C[C@H]1[C@H](OC(=O)c2cc3ccccc3oc2=O)[C@@H](NC(=O)c2ccc3ccccc3n2)c2cc(OCCCO)ccc2N1C(=O)Cc1ccc(OC)cc1`, the composite z-score was 1.23 in test [1]; 0.735 in [3]; 0.228 in test [4]; -0.653 in [5]; 0.0297 in [6]; -0.0119 in test [7]. For the same compound, the figures for the composite z-score in test [8], in [9] and in test [10] were -0.0428, 0.726 and 0.981, respectively. The compound further came in with a z-score in test [2] of -1.96.
In the case of `CC(c1ccccc1)C(O)C1C=CC2C(=O)N(C)C(=O)C2N1Nc1ccccc1` (stereo not given), the composite z-score in [1] was 1.23; in test [3] it was -0.541; in [4] it was 2; in [5], 0.735; in test [6], 0.157; in [7] it was 0.208. Moreover, the figures for the composite z-score in test [8], in test [9] and in test [10] were 0.462, 0.694 and 2.06, respectively. The compound further gave a z-score in test [2] of -0.684.
For `O=C1[C@H]2C=C(I)[C@H](C[C@@H]2OCCOCCO)[C@@]12CO2`, the composite z-score in test [1] was 0.496; in [3], 0.547; in test [4], -0.315; in [5] it was -0.876; in test [6], -0.26; in [7], -0.243. In addition, the composite z-score in test [8] is 0.101; in [9] it was 0.269; in [10] it was -0.0432. For the same compound, in test [2], the z-score is -2.21.
